The source made the active and inactive calls. Unless noted, the rule behind the calls is not given here.
Legend:
[1] = test system: Wnt5a (protein binding on small-molecule microarray); assay: Wnt5a binders on small-molecule microarray, primary screen, biophysical, 635/667 nm fluorescence (AID 1142); conditions: 635 nm fluorescence, higher = more signal;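 note: fluorescence read at 667 nm with signal to noise per printed feature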
[2] = cell viability in Huh7 cells, primary screen, cytotoxicity control for HCV replication inhibitor project, CellTiter-Glo luminescence, basal, 48 h (AID 1143); conditions: Huh7 HCV replicon, higher = more signal, called active from +8 up or from −8 down;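 note: Huh7 hepatoma cells carrying a hepatitis C replication reporter with no stimulus; test concentration not given here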
[3] = P. aeruginosa biofilm formation inhibitors, primary screen, PAO1 strain, BacTiter-Glo luminescence, LB-PBS (AID 1144); conditions: 12 h, higher = more signal
[4] = CREB reporter modulators without forskolin, primary screen, cell-based, PC12, CRE-LacZ reporter, unstimulated (AID 1145); conditions: no forskolin, luminescence, 4.5 h, higher = more signal, called active from +8 up or from −8 down
[5] = CREB reporter modulators under forskolin, primary screen, cell-based, PC12, CRE-LacZ reporter, forskolin-stimulated (AID 1146); conditions: luminescence, 4.5 h, higher = more signal, called active from +8 up or from −8 down;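 note: PC12 cells with 6xCRE LacZ reporter stimulated by forskolin 10 µM; beta-galactosidase reporter signal reflecting CREB driven transcription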
[6] = molecular target: Streptavidin (Streptomyces avidinii) (UniProt P22629); assay: streptavidin binders on small-molecule microarray, primary screen, artefact control for SMM compound annotation, biophysical, 635/667 nm fluorescence (AID 1147); conditions: streptavidin binding, higher = more signal;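 note: signal reflects streptavidin binding to arrayed compounds as a control protein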
[7] = small-molecule binders of probe aInhba, primary screen, biochemical, small-molecule microarray, 635/667 nm fluorescence (AID 1148); conditions: higher = more signal;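 note: score merges 667nm spot fluorescence with signal-to-noise for antibody binding to printed compounds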
Torsin-1A (Homo sapiens) [8] = molecular target: Torsin-1A (Homo sapiens) (UniProt O14656); assay: torsin A binders from cell lysate, primary screen, small-molecule microarray, wild-type, 635/667 nm (AID 1149); conditions: COS7 hTOR1A-WT lysate, 635 nm fluorescence, higher = more signal
Torsin-1A (Homo sapiens) [9] = molecular target: Torsin-1A (Homo sapiens) (UniProt O14656); assay: small-molecule binders of mutant TOR1A in lysate, primary screen, cell lysate, small-molecule microarray, COS7 lysate, 635/667 nm fluorescence (AID 1150); conditions: COS7 hTOR1A mutant lysate, 635 nm fluorescence, higher = more signal;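 note: score pools 667 nm emission and signal to noise measuring lysate protein binding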
[10] = test system: Sonic hedgehog protein (Shh); assay: small-molecule binders of Shh protein, primary screen, biochemical, small-molecule microarray, 635/667 nm fluorescence (AID 1151); conditions: small-molecule microarray binding, 635 nm fluorescence; higher = more signal;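 note: Shh protein binding to compounds spotted on small-molecule microarray slides; score combines spot fluorescence intensity with signal-to-noise across triplicate slides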
[11] = E. coli DRC41 culture turbidity changes, primary screen, E. coli filamentation inducer project, strain DRC41, OD650, 48 h (AID 1152);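 note: E. coli MC1000 strain DRC41 lacking acrAB efflux pump and sulA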; conditions: E. coli DRC41 (acrAB sulA), higher = more signal, called active from +8 up or from −8 down
[12] = small-molecule binders of probe aLefty1, primary screen, biochemical, small-molecule microarray, 635/667 nm fluorescence (AID 1153); conditions: higher = more signal;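 note: score merges spot fluorescence with signal-to-noise ratio from the scanned slide images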
[13] = PSAC antagonists in infected red cells, primary screen, cell-based, P. falciparum Indochina, OD700, 1 h (AID 1154); conditions: P. falciparum Indochina infected RBC osmotic lysis, higher = more signal, called active from +8 up or from −8 down
[14] = PSAC antagonists in infected red cells, primary screen, cell-based, P. falciparum Indochina, OD700, 2 h (AID 1155);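 note: lysis reports solute entry through the parasite surface anion channel PSAC; channel blockers reduce lysis of infected cells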; conditions: P. falciparum Indochina infected erythrocytes, osmotic lysis OD700; higher = more signal, called active from +8 up or from −8 down
[15] = osmotic lysis modulators in infected erythrocytes, primary screen, PSAC antagonist project, cell-based, P. falciparum Indochina, OD700, 3 h (AID 1156); conditions: higher = more signal, called active from +8 up or from −8 down
[16] = PSAC antagonists in infected red cells, primary screen, cell-based, P. falciparum Indochina, OD700, 18 h (AID 1157); conditions: P. falciparum Indochina infected erythrocytes, osmotic lysis OD700, 18 h; higher = more signal, called active from +8 up or from −8 down
[17] = modulators of S6 phosphorylation in cells, primary screen, cell-based, A549, cytoblot, luminescence, serum-stimulated (AID 1158); conditions: A549 phospho-S6 cytoblot, 5 h, higher = more signal;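 note: serum-stimulated A549 lung adenocarcinoma cells; signal is phosphorylated S6 detected by cytoblot immunostaining with HRP secondary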
[18] = molecular target: NADPH oxidase 2 (Homo sapiens) (UniProt P04839); assay: NOX2-dependent H2O2 signal modulators, primary screen, NOX inhibitor project, cell-based, HEK293-NOX2, PMA-stimulated, Amplex Red fluorescence (AID 1159); conditions: 45 min, higher = more signal, called active from +8 up or from −8 down; note: test concentration not given here
[19] = molecular target: NADPH oxidase 4 (Homo sapiens) (UniProt Q9NPH5); assay: NOX4-dependent H2O2 signal modulators, primary screen, NOX inhibitor project, cell-based, HEK293-NOX4, tetracycline-induced, Amplex Red fluorescence (AID 1160); conditions: 45 min, higher = more signal, called active from +8 up or from −8 down
[20] = molecular target: NADPH oxidase 5 (Homo sapiens) (UniProt Q96PH1); assay: NOX5-dependent H2O2 signal modulators, primary screen, NOX inhibitor project, cell-based, HEK293-NOX5, Amplex Red fluorescence (AID 1161); conditions: HEK293-NOX5, ionomycin, 45 min, higher = more signal
Chain of NADPH oxidase 5 (Homo sapiens) (Q96PH1 whole entry, looked up): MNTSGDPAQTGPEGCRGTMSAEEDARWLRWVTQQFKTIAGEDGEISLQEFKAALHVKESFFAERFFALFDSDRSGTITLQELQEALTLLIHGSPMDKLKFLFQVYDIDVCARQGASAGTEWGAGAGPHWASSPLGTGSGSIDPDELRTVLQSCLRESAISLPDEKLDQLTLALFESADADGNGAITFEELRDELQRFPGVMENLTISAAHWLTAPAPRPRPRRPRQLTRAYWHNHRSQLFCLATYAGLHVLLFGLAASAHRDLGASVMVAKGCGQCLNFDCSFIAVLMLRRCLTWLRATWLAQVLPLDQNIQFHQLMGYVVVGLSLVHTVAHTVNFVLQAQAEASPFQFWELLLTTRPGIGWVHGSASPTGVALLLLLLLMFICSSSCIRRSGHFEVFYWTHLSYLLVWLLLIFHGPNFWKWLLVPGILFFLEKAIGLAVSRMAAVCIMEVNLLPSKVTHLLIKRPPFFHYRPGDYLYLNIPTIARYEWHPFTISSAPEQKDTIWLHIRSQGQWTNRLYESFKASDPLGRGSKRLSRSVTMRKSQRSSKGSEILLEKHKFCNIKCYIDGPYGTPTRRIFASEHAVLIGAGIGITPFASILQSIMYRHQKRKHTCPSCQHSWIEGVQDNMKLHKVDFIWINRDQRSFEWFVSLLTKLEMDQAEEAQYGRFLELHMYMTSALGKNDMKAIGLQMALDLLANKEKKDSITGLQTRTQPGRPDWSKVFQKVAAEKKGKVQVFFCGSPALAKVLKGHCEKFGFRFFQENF

Chain of NADPH oxidase 4 (Homo sapiens) (Q9NPH5 whole entry, looked up): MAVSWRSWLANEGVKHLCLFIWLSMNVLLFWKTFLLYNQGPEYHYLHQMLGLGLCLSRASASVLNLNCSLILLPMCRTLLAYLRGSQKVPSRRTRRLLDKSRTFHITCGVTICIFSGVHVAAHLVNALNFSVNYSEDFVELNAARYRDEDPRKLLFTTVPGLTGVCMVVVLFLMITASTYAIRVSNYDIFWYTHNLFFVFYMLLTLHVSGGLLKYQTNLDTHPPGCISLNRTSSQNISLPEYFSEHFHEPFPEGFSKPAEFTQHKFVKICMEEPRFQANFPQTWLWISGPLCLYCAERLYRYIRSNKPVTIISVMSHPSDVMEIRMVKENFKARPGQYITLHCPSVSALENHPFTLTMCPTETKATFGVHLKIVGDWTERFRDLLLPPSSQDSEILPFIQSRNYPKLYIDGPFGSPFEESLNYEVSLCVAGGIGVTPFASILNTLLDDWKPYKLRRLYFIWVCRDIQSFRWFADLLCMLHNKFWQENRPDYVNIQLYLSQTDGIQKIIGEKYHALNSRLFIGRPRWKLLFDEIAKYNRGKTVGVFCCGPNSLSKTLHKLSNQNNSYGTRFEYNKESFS
Chain of Torsin-1A (Homo sapiens) (O14656 whole entry, looked up): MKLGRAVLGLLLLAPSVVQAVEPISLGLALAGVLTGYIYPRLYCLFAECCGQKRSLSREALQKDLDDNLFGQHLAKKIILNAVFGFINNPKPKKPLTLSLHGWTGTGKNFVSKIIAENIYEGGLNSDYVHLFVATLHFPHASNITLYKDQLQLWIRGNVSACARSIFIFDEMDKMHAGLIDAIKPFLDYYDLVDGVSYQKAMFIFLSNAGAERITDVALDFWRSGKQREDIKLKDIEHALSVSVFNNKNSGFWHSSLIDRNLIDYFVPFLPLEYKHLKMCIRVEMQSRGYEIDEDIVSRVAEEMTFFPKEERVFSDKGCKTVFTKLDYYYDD
Chain of NADPH oxidase 2 (Homo sapiens) (P04839 whole entry, looked up): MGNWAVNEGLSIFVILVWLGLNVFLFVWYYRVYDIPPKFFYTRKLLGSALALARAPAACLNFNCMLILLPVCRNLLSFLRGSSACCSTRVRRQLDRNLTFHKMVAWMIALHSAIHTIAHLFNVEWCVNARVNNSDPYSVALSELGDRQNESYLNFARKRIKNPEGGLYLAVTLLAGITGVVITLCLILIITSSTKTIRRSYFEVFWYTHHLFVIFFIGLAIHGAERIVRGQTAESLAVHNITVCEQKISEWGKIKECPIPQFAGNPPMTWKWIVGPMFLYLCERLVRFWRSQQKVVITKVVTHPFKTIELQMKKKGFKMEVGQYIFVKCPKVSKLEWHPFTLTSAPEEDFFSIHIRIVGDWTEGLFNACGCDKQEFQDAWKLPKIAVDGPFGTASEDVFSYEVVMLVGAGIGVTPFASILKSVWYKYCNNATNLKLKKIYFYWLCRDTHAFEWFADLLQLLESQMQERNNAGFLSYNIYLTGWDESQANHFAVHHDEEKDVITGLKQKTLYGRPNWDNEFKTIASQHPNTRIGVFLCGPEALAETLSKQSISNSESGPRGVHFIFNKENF
Chain of Streptavidin (Streptomyces avidinii) (P22629 whole entry, looked up): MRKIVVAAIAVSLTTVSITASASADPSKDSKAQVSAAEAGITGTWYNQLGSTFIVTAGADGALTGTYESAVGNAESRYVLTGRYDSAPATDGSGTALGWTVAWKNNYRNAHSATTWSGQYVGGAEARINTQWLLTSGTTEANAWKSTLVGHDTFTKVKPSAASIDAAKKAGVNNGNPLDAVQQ

| SMILES | composite z-score [1] | z-score [2] | z-score [3] | z-score [4] | z-score [5] | composite z-score [6] | composite z-score [7] | composite z-score (Torsin-1A (Homo sapiens) [8]) | composite z-score (Torsin-1A (Homo sapiens) [9]) | composite z-score [10] | z-score [11] | composite z-score [12] | z-score [13] | z-score [14] | z-score [15] | z-score [16] | z-score [17] | z-score [18] | z-score [19] | z-score [20] |
| --- | --- | --- | --- | --- | --- | --- | --- | --- | --- | --- | --- | --- | --- | --- | --- | --- | --- | --- | --- | --- |
| C=C(C(=O)CC[C@H](OC(=O)c1ccccc1-c1ccccc1C(=O)O)c1cccc(OCCO)c1)C(C)C | -0.103 | -0.208 (inactive) | -0.125 (inactive) | 0.102 (inactive) | 3.19 (inactive) | -0.186 | -0.0719 | -0.492 | -0.0541 | 0.432 | -0.567 (inactive) | -0.328 | 4.87 (inactive) | 0.857 (inactive) | 2.06 (inactive) | 0.503 (inactive) | 0.0988 | 1.49 (inactive) | 0.361 (inactive) | -1.48 |
| CC(C)N1C(=O)c2ccccc2[C@@H](C(=O)NCCN2CCOCC2)[C@@H]1c1ccc(CO)cc1 | -1.15 | 0.179 (inactive) | -0.0165 (inactive) | 0.324 (inactive) | -0.107 (inactive) | -1.14 | -0.238 | -3.17 | -1.46 | -1.49 | -0.675 (inactive) | -0.0908 | 2.01 (inactive) | -0.151 (inactive) | 1.24 (inactive) | 0.255 (inactive) | -0.468 | 1.59 (inactive) | 0.675 (inactive) | 0.474 |
| CC1=C2[C@@H](CCc3ccccc3)OB(O)C[C@@H]2[C@@H]2C(=O)N(Cc3ccccc3)C(=O)[C@@H]2C1 | 0.0023 | -0.23 (inactive) | 0.615 (inactive) | 0.39 (inactive) | -0.138 (inactive) | -0.189 | -0.285 | 0.572 | 0.333 | 0.792 | -0.42 (inactive) | -0.301 | 11.8 (active) | 1.28 (inactive) | -0.633 (inactive) | 0.55 (inactive) | 0.433 | -0.0748 (inactive) | 0.167 (inactive) | 0.587 |
| NCCCCCNC(=O)[C@@H]1C[C@@H]2C(=O)N[C@@H](CCCCN)C(=O)N2[C@@H]1c1ccc(O)cc1 | -0.0113 | -0.308 (inactive) | -0.148 (inactive) | 0.0205 (inactive) | -0.878 (inactive) | 0.811 | 0.217 | 0.811 | 1.59 | 1.99 | -0.175 (inactive) | 0.739 | 3.95 (inactive) | 1.74 (inactive) | -2.34 (inactive) | 0.937 (inactive) | -0.912 | 1.5 (inactive) | 1.85 (inactive) | 1.48 |
| COC(=O)C/C=C/C[C@]1(O)C(=O)N(C)c2ccccc21 | 0.0325 | -1.2 (inactive) | -0.716 (inactive) | 1.04 (inactive) | -1.55 (inactive) | -0.373 | -0.104 | 0.325 | 0.582 | 0.775 | 2.8 (inactive) | -0.147 | -0.526 (inactive) | -0.562 (inactive) | -0.679 (inactive) | -1.87 (inactive) | 1.26 | -0.563 (inactive) | 0.4 (inactive) | 0.882 |
| CCCCC=C[C@@H](NC(=O)OCc1ccccc1Cl)c1ccccc1 | 1.45 | -0.392 (inactive) | -0.146 (inactive) | 0.394 (inactive) | 1.02 (inactive) | 0.484 | 0.592 | -0.266 | 0.665 | 0.62 | -2.07 (inactive) | 2.4 | 0.278 (inactive) | 0.894 (inactive) | 0.806 (inactive) | 0.887 (inactive) | -0.0327 | 0.027 (inactive) | -0.52 (inactive) | 1.24 |
| C=C[C@@H](CO)N(Cc1ccc(OC)cc1)S(=O)(=O)c1ccc(Br)cc1 | -0.0447 | -3.07 (inactive) | -0.445 (inactive) | -0.104 (inactive) | -0.895 (inactive) | 0.396 | -0.154 | 1.16 | 1.13 | -0.0145 | 1.77 (inactive) | -0.639 | 2.48 (inactive) | -0.457 (inactive) | -1.21 (inactive) | -1.1 (inactive) | 1.66 | -1.84 (inactive) | 0.114 (inactive) | -1.26 |
| O=C(C1N=C(c2ccc(OCCCO)cc2)N(c2ccccc2)O1)N1CCCCC1 (stereo not given) | 0.296 | -0.163 (inactive) | 1.52 (inactive) | 0.0918 (inactive) | 1.91 (inactive) | 1.56 | 0.271 | 0.407 | 0.854 | 0.17 | 0.666 (inactive) | 0.0338 | 13.2 (active) | 1.66 (inactive) | 0.374 (inactive) | 0.423 (inactive) | -0.0704 | 1.12 (inactive) | 0.209 (inactive) | -0.404 |
| O=C1O[C@H](c2ccccc2)[C@H](c2ccccc2)N2[C@H]1[C@@H](C(=O)O)[C@]1(C(=O)Nc3ccc(C#CCCO)cc31)[C@H]2c1ccccc1OCCO | 0.248 | -0.873 (inactive) | -0.352 (inactive) | -0.195 (inactive) | 1.04 (inactive) | -0.18 | -0.0986 | -0.658 | -0.199 | 0.824 | -0.443 (inactive) | 0.0026 | 0.396 (inactive) | -0.353 (inactive) | -1.27 (inactive) | 0.173 (inactive) | -0.0545 | 1.93 (inactive) | 0.226 (inactive) | 0.636 |
